PubChem BioAssay (EPA / NIEHS)
Several values for one entry are separate records, joined by “and”; a condition that tells them apart may be missing. Equal entries are not always repeated. Inconclusive results are not listed. The source holds several records for some structures; these can differ, active in one and inactive in another. Activity calls are given as the source filed them. Rule for the calls, unless noted: active = hit-call score of the fitted dose curve at least 0.9, where 1 is the maximum; inconclusive = response in the unintended direction; inactive = score below 0.9.

Tests used:
[1] = target: human Norepinephrine Transporter (NET), SLC6A2 (gene 6530) (UniProt P23975); assay: NVS_TR_hNET: NovaScreen (NVS) Transporter Assay for human Norepinephrine Transporter (NET) (AID 2283377);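 note: cell-free membrane protein extracted from CHO cells expressing human NET; displacement of radioligand from human NET seen as loss of scintillation signal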
Outline: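 In this cell-free binding screen, chemicals at 25 uM (duplicate) compete with a radioligand for CHO-derived human NET over 1 hour, with filter-based radiodetection.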

[2] = target: mouse Estrogen Receptor alpha (Era), Esr1 (gene 13982) (UniProt P19785); assay: NVS_NR_mERa: NovaScreen (NVS) Nuclear Receptor Binding Assay for mouse Estrogen Receptor alpha (Era) (AID 2283378);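 note: hit means loss of bound radioligand signal relative to DMSO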
Outline: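 Test chemicals competed against a specific radioligand for binding to cell-free mouse Era. Duplicate wells at 25 uM were read 18 hours later by filter-based radiodetection, with loss of signal against DMSO scored as activity.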

[3] = target: Agonist Androgen Response Element (ARE), AR (gene 367) (UniProt P10275); assay: OT_AR_ARELUC_AG_1440: Odyssey Thera (OT) 24-hour CHO-K1 Luciferase Assay for Agonist Androgen Response Element (ARE) (AID 2283379)
Outline: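 Luminescence increase above DMSO, read after a 24 h compound treatment of CHO-K1 cells expressing an androgen response element luciferase reporter, gives the single primary endpoint; concentration-response fitting used the positive direction.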

[4] = target: Estrogen receptor (Homo sapiens) (UniProt P03372); assay: OT_ERa_GFPERaERE_0480: Odyssey Thera (OT) 8-hour HeLa Transcription Induction Assay for Estrogen Receptor (AID 2283381; active = hit-call score of the fitted dose curve at least 0.9, where 1 is the maximum; inactive = score below 0.9)
Outline: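 Fluorescence microscopy with high-content image analysis measures ERE-driven GFP induction in HeLa cells at 8 h post-dose. Increases fitted against DMSO baseline.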

[5] = target: Estrogen receptor (Homo sapiens) (UniProt P03372); assay: OT_ERa_GFPERaERE_0120: Odyssey Thera (OT) 2-hour HeLa Transcription Induction Assay for Estrogen Receptor (AID 2283382)
Outline: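 Fluorescence-microscopy images of the GFP-ERα/ERE reporter, scored by high-content image algorithms, give the readout. HeLa exposure lasted 2 h, and only signal increase over DMSO was fitted.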

[6] = target: Peroxisome proliferator-activated receptor gamma (Homo sapiens) (UniProt P37231); assay: OT_PPARg_PPARgSRC1_0480: Odyssey Thera (OT) 8-hour Protein-Complementation Assay for Peroxisome Proliferator-activated Receptor Gamma / SRC-1 Co-activator (AID 2283387);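 note: nuclear to cytoplasmic split Venus YFP fluorescence ratio reporting PPARg SRC-1 interaction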
Outline: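 Read-out: 488 nm N/C fluorescence ratio from complemented Venus YFP fragments, ≥350 cells per image, gain-of-signal fitted against DMSO baseline. Fusions of PPARg/SRC-1 with IFP1/IFP2 expressed transiently in HEK293T; compounds applied 8 h.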

[7] = target: Peroxisome proliferator-activated receptor gamma (Homo sapiens) (UniProt P37231); assay: OT_PPARg_PPARgSRC1_1440: Odyssey Thera (OT) 24-hour Protein-Complementation Assay for Peroxisome Proliferator-activated Receptor Gamma/ SRC-1 Co-activator (AID 2283388);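 note: nuclear to cytoplasmic ratio of reconstituted Venus YFP fluorescence in fixed imaged cells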
Outline: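 Transient HEK293T, YFP fragments 1-158/159-239 (mutant IFP1/IFP2) fused to PPARg/SRC-1; 24 h dosing; fix 4% formaldehyde, Draq5; Opera imaging 488/635 nm; N/C ratio, gain vs DMSO.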

[8] = target: Estrogen receptor beta (Homo sapiens) (UniProt Q92731); assay: OT_ER_ERbERb_1440: Odyssey Thera (OT) 24-hour HEK293T Protein-Complementation Assay for Estrogen Receptor-beta/-beta Homodimer (AID 2283380);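 note: fluorescence gain from ER beta LBD homodimer complementation read by laser scanning cytometry; scored as signal increase over DMSO baseline for both agonists and antagonists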
Outline: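 HEK293T cells stably expressing human ER-beta LBD (aa 310-547) PCA homodimer pair, dosed 24 h; formaldehyde-fixed, Draq5-stained. Readout: increase in nuclear (agonist) or nuclear plus cytoplasmic (antagonist) fluorescence intensity versus DMSO, gain-of-signal fitting.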

[9] = target: Bile acid receptor (Homo sapiens) (UniProt Q96RI1); assay: OT_FXR_FXRSRC1_0480: Odyssey Thera (OT) 8-hour HEK293T Protein-Complementation Assay for Farnesoid X receptor/SRC-1 Co-activator (AID 2283383)
Outline: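 Binding of FXR to coactivator SRC-1 was read as fluorescence from a reconstituted split reporter in HEK293T cells, 8 h after chemical addition. Only increases in signal versus DMSO were fit.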

[10] = target: Bile acid receptor (Homo sapiens) (UniProt Q96RI1); assay: OT_FXR_FXRSRC1_1440: Odyssey Thera (OT) 24-hour HEK293T Protein-Complementation Assay for Farnesoid X receptor/SRC-1 Co-activator (AID 2283384)
Outline: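 Protein-fragment complementation: FXR and SRC-1 fused to reporter fragments that reassemble on interaction, read by fluorescence intensity. Human HEK293T cells measured 24 h post-dose; positive-direction fit versus DMSO.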

[11] = target: Retinoic acid receptor RXR-alpha (Homo sapiens) (UniProt P19793); assay: OT_NURR1_NURR1RXRa_0480: Odyssey Thera (OT) 8-hour HEK293T Protein Complementation Assay for Nurr1/retinoid X receptor (RXR) (AID 2283385)
Outline: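 Interaction of Nurr1 with RXRα read as reconstituted reporter fluorescence in a HEK293T fragment-complementation system, 8 h post-treatment; increase over DMSO baseline analysed.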

[12] = target: Retinoic acid receptor RXR-alpha (Homo sapiens) (UniProt P19793); assay: OT_NURR1_NURR1RXRa_1440: Odyssey Thera (OT) 24-hour HEK293T Protein Complementation Assay for Nurr1/retinoid X receptor (RXR) (AID 2283386)
Outline: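 Gain in fluorescence, fitted relative to DMSO, reflects Nurr1–RXRα association in HEK293T cells after 24 h dosing. Bait and prey are each linked to a reporter-protein fragment that reassembles on interaction.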

[13] = CEETOX_H295R_OHPREG: CeeTox H295R High-throughput Steroidogenesis Assay for OH-Pregnenolone (OHPREG) (AID 2283434; active = hit-call score of the fitted dose curve at least 0.9, where 1 is the maximum; inactive = score below 0.9); conditions: actives raise or lower the signal
Outline: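 Readout: HPLC-MS/MS of 17alpha-hydroxypregnenolone in medium after 48 h chemical exposure of H295R cells pretreated with forskolin. Values fitted bidirectionally relative to DMSO; chemicals reducing viability to 20–70% were retested after 10-fold dilution.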

[14] = CEETOX_H295R_OHPROG: CeeTox H295R High-throughput Steroidogenesis Assay for OH-Progesterone (OHPROG) (AID 2283435; active = hit-call score of the fitted dose curve at least 0.9, where 1 is the maximum; inactive = score below 0.9;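 for AC50: 17alpha-hydroxyprogesterone secreted into medium measured by HPLC-MS/MS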); conditions: actives raise or lower the signal
Outline: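 Medium steroid levels read by LC-MS/MS after 48 h chemical treatment (0.1% DMSO) of human adrenal H295R cells that had been forskolin-primed (10 uM, 48 h). Gain or loss fitted against DMSO; MTT cytotoxicity checked per well.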

[15] = CEETOX_H295R_ANDR: CeeTox H295R High-throughput Steroidogenesis Assay for Androstenedione (ANDR) (AID 2283436; active = hit-call score of the fitted dose curve at least 0.9, where 1 is the maximum; inactive = score below 0.9;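 note: human H295R adrenal cells exposed for 48 h with androstenedione measured in medium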); conditions: actives raise or lower the signal
Outline: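 Steroidogenesis in H295R adrenal cells after 48 h dosing; androstenedione quantified by LC-MS/MS, with DMSO as negative control and baseline for bidirectional curve fitting.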

[16] = CEETOX_H295R_CORTIC: CeeTox H295R High-throughput Steroidogenesis Assay for Corticosterone (CORTIC) (AID 2283437; active = hit-call score of the fitted dose curve at least 0.9, where 1 is the maximum; inactive = score below 0.9;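 note: corticosterone secreted into medium quantified by mass spectrometry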;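 for AC50: human H295R adrenal cells prestimulated with forskolin before chemical exposure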); conditions: actives raise or lower the signal
Outline: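 Steps: seed H295R, adhere overnight; 10 uM forskolin 48 h; replace with chemical (0.1% DMSO) 48 h; extract medium with MTBE; quantify corticosterone by HPLC-MS/MS; score bidirectionally vs DMSO.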

[17] = CEETOX_H295R_CORTISOL: CeeTox H295R High-throughput Steroidogenesis Assay for Cortisol (AID 2283438; active = hit-call score of the fitted dose curve at least 0.9, where 1 is the maximum; inactive = score below 0.9); conditions: actives raise or lower the signal
Outline: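 Cortisol measured by HPLC-MS/MS after MTBE extraction of medium from H295R cells exposed 48 h to chemical (0.1% DMSO), following 48 h prestimulation with 10 uM forskolin. Viability assessed by MTT in the same wells.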

[18] = CEETOX_H295R_DOC: CeeTox H295R High-throughput Steroidogenesis Assay for DOC (AID 2283439; active = hit-call score of the fitted dose curve at least 0.9, where 1 is the maximum; inactive = score below 0.9); conditions: actives raise or lower the signal
Outline: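 11-Deoxycorticosterone quantified in medium by MTBE extraction and HPLC-MS/MS after 48 h chemical exposure (0.1% DMSO) of forskolin-primed (10 uM, 48 h) H295R cells. Same-well MTT viability; data fitted bidirectionally against DMSO.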

[19] = CEETOX_H295R_ESTRADIOL: CeeTox H295R High-throughput Steroidogenesis Assay for Estradiol (AID 2283440; active = hit-call score of the fitted dose curve at least 0.9, where 1 is the maximum; inactive = score below 0.9;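 note: estradiol secreted into medium quantified by LC-MS/MS after dansyl derivatisation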); conditions: actives raise or lower the signal
Outline: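 Following OECD 456 with minor changes, H295R cells received 10 uM forskolin for 48 h and then test chemical for 48 h. Hormone output was read by HPLC-MS/MS, with cytotoxic concentrations diluted until MTT viability reached ≥70%.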

[20] = CEETOX_H295R_ESTRONE: CeeTox H295R High-throughput Steroidogenesis Assay for Estrone (AID 2283441; active = hit-call score of the fitted dose curve at least 0.9, where 1 is the maximum; inactive = score below 0.9); conditions: actives raise or lower the signal
Outline: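 Estrone secreted into medium quantified by LC-MS/MS after dansyl chloride derivatization, following 48 h chemical exposure (0.1% DMSO final) of forskolin-prestimulated (10 uM, 48 h) H295R cells; gain or loss fitted against DMSO; MTT viability in same wells.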

Sequence of Retinoic acid receptor RXR-alpha (Homo sapiens) (P19793 whole entry, looked up, the tested form may be a part): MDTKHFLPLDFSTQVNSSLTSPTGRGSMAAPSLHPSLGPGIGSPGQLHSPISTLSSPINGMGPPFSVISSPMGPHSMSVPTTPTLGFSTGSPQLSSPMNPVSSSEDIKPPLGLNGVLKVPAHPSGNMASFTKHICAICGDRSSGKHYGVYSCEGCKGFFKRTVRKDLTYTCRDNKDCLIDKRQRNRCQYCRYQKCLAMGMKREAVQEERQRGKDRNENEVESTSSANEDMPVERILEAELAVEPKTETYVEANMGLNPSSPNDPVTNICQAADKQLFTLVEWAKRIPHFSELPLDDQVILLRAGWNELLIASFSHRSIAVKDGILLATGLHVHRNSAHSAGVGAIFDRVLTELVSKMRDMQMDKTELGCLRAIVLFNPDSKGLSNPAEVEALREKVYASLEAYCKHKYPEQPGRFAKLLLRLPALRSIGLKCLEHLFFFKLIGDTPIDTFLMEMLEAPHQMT
Sequence of Estrogen receptor beta (Homo sapiens) (Q92731 whole entry, looked up, the tested form may be a part): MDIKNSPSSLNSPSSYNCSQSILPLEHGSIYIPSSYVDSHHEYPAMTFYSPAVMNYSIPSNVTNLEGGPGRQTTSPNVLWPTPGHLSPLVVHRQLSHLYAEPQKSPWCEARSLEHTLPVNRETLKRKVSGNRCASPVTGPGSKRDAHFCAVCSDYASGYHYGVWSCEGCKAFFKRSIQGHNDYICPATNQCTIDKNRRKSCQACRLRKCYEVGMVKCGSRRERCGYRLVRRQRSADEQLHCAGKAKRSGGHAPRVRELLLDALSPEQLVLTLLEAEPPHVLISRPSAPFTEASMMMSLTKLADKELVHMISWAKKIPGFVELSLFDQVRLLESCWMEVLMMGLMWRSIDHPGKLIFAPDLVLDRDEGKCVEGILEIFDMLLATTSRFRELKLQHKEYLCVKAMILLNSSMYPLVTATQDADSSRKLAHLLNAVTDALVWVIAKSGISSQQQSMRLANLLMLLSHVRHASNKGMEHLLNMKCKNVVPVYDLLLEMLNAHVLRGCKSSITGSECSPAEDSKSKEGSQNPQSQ
Sequence of Peroxisome proliferator-activated receptor gamma (Homo sapiens) (P37231 whole entry, looked up, the tested form may be a part): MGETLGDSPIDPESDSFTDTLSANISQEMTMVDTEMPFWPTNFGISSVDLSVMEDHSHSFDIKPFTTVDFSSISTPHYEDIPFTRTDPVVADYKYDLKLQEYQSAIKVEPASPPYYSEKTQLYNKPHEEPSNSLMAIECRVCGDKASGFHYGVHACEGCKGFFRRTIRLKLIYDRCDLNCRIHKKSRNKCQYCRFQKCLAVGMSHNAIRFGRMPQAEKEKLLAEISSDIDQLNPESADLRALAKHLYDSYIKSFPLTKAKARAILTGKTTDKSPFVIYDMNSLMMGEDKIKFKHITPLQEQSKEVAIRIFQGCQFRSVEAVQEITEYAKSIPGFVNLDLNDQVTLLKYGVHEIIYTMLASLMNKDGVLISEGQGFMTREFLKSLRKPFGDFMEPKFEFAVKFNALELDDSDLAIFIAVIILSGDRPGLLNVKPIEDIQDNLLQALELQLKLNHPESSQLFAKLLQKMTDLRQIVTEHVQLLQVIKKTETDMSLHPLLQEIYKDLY
Sequence of Agonist Androgen Response Element (ARE), AR (gene 367) (P10275 whole entry, looked up): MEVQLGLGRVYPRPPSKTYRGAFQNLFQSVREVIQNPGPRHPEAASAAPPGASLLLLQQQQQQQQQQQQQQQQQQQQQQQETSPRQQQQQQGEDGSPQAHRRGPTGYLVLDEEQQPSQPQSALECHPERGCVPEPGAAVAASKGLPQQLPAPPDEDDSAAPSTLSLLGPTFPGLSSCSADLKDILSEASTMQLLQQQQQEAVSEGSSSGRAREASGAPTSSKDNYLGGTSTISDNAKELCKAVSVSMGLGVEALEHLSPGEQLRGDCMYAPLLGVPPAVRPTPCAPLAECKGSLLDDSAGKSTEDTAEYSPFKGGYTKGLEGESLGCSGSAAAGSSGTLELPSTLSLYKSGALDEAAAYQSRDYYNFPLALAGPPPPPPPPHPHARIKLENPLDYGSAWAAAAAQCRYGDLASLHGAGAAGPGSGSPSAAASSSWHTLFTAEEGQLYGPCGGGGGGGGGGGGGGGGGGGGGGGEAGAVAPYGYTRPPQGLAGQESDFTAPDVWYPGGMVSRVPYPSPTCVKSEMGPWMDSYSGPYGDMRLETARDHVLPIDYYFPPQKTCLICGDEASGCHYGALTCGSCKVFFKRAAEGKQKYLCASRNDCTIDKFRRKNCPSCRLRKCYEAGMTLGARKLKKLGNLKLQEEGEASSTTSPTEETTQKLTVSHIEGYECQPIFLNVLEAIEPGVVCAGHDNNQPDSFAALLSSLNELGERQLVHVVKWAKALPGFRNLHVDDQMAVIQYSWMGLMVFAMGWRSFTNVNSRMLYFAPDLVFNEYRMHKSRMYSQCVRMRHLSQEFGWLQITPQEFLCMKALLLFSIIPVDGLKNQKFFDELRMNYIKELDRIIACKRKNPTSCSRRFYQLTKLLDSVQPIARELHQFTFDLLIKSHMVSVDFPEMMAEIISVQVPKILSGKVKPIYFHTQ
Sequence of Bile acid receptor (Homo sapiens) (Q96RI1 whole entry, looked up, the tested form may be a part): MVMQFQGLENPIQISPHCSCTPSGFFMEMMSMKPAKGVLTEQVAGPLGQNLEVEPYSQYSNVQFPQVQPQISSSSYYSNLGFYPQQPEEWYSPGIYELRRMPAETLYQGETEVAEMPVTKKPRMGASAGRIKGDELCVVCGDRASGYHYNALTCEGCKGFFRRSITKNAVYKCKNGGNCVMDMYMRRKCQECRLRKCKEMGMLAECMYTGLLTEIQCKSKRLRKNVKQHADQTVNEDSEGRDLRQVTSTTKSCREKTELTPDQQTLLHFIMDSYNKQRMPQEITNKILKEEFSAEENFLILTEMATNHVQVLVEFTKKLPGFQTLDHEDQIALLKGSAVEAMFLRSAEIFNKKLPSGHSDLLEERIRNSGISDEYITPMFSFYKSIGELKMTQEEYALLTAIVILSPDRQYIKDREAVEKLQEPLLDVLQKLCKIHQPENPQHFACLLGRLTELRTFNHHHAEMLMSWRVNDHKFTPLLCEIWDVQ
Sequence of Estrogen receptor (Homo sapiens) (P03372 whole entry, looked up): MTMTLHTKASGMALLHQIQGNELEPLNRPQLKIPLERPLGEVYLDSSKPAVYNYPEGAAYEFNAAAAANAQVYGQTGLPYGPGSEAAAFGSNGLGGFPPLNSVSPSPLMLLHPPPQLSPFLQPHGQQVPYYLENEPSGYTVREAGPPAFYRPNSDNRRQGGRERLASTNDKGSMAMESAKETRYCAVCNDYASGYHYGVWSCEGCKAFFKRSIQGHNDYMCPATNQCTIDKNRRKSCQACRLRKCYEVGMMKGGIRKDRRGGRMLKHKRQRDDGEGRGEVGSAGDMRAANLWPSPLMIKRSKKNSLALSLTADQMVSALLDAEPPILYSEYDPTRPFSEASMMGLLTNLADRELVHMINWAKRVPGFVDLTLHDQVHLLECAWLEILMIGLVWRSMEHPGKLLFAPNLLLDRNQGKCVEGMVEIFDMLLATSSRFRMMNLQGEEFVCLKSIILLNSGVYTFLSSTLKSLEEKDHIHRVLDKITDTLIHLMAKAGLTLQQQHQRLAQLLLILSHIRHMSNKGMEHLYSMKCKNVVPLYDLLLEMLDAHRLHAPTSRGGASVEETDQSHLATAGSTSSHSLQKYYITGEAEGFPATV
Sequence of human Norepinephrine Transporter (NET), SLC6A2 (gene 6530) (P23975 whole entry, looked up): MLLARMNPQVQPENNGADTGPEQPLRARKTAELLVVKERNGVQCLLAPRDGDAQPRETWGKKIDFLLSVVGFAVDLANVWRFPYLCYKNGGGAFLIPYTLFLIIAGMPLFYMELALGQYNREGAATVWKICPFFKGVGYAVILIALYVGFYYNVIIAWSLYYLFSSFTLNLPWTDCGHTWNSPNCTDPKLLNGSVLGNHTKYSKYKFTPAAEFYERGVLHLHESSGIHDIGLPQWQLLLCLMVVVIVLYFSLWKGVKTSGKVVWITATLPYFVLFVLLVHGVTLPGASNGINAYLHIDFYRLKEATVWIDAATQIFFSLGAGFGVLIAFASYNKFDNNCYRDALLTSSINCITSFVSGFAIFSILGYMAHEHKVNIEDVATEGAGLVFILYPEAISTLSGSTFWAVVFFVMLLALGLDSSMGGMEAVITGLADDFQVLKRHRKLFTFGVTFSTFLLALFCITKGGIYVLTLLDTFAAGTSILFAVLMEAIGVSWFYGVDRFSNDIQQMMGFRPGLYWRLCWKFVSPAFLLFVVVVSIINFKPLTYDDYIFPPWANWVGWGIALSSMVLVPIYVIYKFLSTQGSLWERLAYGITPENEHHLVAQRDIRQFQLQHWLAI
Sequence of mouse Estrogen Receptor alpha (Era), Esr1 (gene 13982) (P19785 whole entry, looked up): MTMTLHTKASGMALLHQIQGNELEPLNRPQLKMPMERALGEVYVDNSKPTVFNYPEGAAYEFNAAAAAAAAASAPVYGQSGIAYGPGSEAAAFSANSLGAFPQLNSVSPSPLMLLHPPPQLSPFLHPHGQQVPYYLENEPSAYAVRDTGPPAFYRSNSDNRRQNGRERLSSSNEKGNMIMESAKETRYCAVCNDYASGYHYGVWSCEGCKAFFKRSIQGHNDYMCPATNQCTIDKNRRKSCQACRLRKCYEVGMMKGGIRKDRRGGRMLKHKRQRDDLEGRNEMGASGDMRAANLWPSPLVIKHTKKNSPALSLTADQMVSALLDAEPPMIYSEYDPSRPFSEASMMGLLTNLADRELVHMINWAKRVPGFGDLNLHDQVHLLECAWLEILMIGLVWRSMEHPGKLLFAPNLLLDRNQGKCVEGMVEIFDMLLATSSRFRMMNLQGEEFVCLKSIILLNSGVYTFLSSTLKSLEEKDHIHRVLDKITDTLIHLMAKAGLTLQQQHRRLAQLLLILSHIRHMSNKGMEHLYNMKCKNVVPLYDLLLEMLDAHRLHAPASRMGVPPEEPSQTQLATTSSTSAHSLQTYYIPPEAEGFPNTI

Cc1ccc(-c2cc(C(F)(F)F)nn2-c2ccc(S(N)(=O)=O)cc2)cc1
AC50 [1]: 6.38 µM (active) | outcome [2]: inactive | outcome [3]: inactive | outcome [4]: inactive | outcome [5]: inactive | outcome [6]: inactive | outcome [7]: inactive

O=C(NS(=O)(=O)/C=C/c1cccs1)c1ccc(F)cc1Br
outcome [3]: inactive | outcome [8]: inactive | outcome [4]: inactive | outcome [5]: inactive | outcome [9]: inactive | AC50 [10]: 1.72 µM (active) | AC50 [11]: 29.6 µM (active) | AC50 [12]: 17.3 µM (active) | outcome [6]: inactive | AC50 [7]: 51.2 µM (active)

COc1ccc(OC(F)(F)F)cc1CN[C@H]1CCCN[C@H]1c1ccccc1
AC50 [1]: 11.1 µM (active) | outcome [8]: inactive | AC50 [4]: 85.4 µM (active) | AC50 [5]: 75.7 µM (active) | AC50 [9]: 11.3 µM (active)

O=C(Oc1ccccc1)c1cccc(C(=O)Oc2ccccc2)c1
outcome [3]: inactive | outcome [8]: inactive | AC50 [9]: 72 µM (active) | outcome [10]: inactive | AC50 [11]: 75.2 µM (active) and 79.8 µM (active) | AC50 [12]: 69.2 µM (active) | outcome [12]: inactive | outcome [7]: inactive | outcome [13]: inactive | outcome [14]: inactive | outcome [15]: inactive | AC50 [16]: 72.7 µM (active) | outcome [17]: inactive | outcome [18]: inactive

Oc1ccc(O)cc1
AC50 [8]: 26.4 µM (active) | outcome [4]: inactive | outcome [5]: inactive | outcome [11]: inactive | AC50 [12]: 44 µM (active) | outcome [7]: inactive | outcome [13]: inactive | outcome [14]: inactive | outcome [16]: inactive | outcome [17]: inactive | AC50 [18]: 2.16 µM (active) | outcome [19]: inactive | outcome [20]: inactive

COc1ccc(C(=O)Nc2nc3ccccc3c(NCc3ccccc3)c2C#N)cc1
outcome [8]: inactive | outcome [4]: inactive | outcome [5]: inactive | outcome [9]: inactive | AC50 [10]: 14.4 µM (active) | AC50 [11]: 9.26 µM (active) | outcome [12]: inactive | outcome [7]: inactive | AC50 [13]: 9.81 µM (active) | AC50 [14]: 0.349 µM (active) | AC50 [16]: 3.33 µM (active) | outcome [17]: inactive | AC50 [18]: 3.01 µM (active) | outcome [19]: inactive | outcome [20]: inactive

C=CCc1ccc(OC)c(OC)c1
outcome [8]: inactive | outcome [9]: inactive | outcome [10]: inactive | outcome [11]: inactive | outcome [12]: inactive | outcome [6]: inactive | outcome [7]: inactive

NCCOCCOCCN
outcome [3]: inactive | outcome [8]: inactive | outcome [11]: inactive | outcome [12]: inactive | outcome [7]: inactive
